Data taken from PubChem BioAssay AID686971 (National Center for Advancing Translational Sciences (NCATS), 2013).
About 7,500 (2.1%) of roughly 360,000 compounds were called active. Entries that show only a call come without a potency. Roughly 8% stayed inconclusive and do not appear here. Calls follow the shape of the dose curve; as a rule, active = well fitted cell-killing curve with a large enough effect; inconclusive = small, poorly fitted or top-dose-only effect, or effect the other way, or another doubt; inactive = no such curve, though single readings can be large or run the other way. This excerpt belongs to a sample that is enriched for actives.

Assay: qHTS for induction of synthetic lethality in tumor cells producing 2HG: qHTS for the HT-1080-IDH1KD cell line
Details: HT-1080 IDH1 knockdown viability, ATP luminescence, 48 h; series mostly up to 46.1 µM
Method in brief: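 IDH1KD HT-1080 cells, 750/well, RPMI + 5% FBS; compound pinned after 2 h settling; 48 h, 37 °C; CellTiter-Glo luminescence; % activity normalised to DMSO and no-cell wells; curves fitted, classed by r2 and efficacy.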
Potency is read from the fitted curve at half-maximal effect.

With O=C1NC(=O)C(CCOc2ccccc2)(CCc2ccccc2)C(=O)N1 as the molecule, how does the Potency read?
Its Potency is “inactive”.

Which Potency does the source give for CN1CCc2cc3c(cc2[C@H]1[C@@H]1OC(=O)c2c1ccc1c2OCO1)OCO3 here?
The Potency was “inactive”.

With Cc1cc(C)cc(NC(=S)NC2CC3CCCC(C2)N3Cc2cccs2)c1 (stereo not given) as the molecule, how does the Potency read?
Its Potency is 12.6 µM (active).

For c1ccc(C(CN2CCCCC2)c2ccccc2)cc1, which Potency is on record?
Its Potency is “inactive”.

With C=CCN1C(=O)C2(C(C(=O)OCC)=C(N)Oc3c2c(=O)oc2ccccc32)c2ccccc21 (stereo not given) as the molecule, how does the Potency read?
The Potency was “inactive”.

For CC12CCC3C(CCC4CC(=O)CCC43C)C1CC(=NO)C2=O (stereo not given), which Potency is on record?
The Potency was “inactive”.

With Fc1ccc(N2CCN(Cc3ccc4c(c3)OCO4)CC2)cc1 as the molecule, how does the Potency read?
Its Potency is “inactive”.

For CCOC(=O)CC(SP1(=S)OCC2(CCCCO2)C(C2CCCCO2)O1)C(=O)OCC (stereo not given), which Potency is on record?
Its Potency is “inactive”.

Which Potency does the source give for CNC(=O)O/N=C(\N)Cc1csc2ccc(Cl)cc12 here?
Its Potency is 20.6 µM (active).

For CC1CC=CCC12C(=O)NC(=S)NC2=O (stereo not given), which Potency is on record?
Its Potency is “inactive”.

For O=P(OC1=CCCCC1)(c1ccccc1)c1ccccc1, which Potency is on record?
Its Potency is “inactive”.

With CCn1cc(CN2CCCC(C(=O)c3cccc(C(F)(F)F)c3)C2)cn1 (stereo not given) as the molecule, how does the Potency read?
Its Potency is “inactive”.

Which Potency does the source give for Cc1ccc(-c2nc3ccccc3c(=O)n2-c2ccc(Br)cn2)cc1 here?
The Potency was “inactive”.

Which Potency does the source give for CCN1C(=O)NC(=O)C2(CCCC2)C1=O here?
The Potency was “inactive”.

With O=C1C2(Cl)C3(Cl)C4(Cl)C(Cl)(Cl)C5(Cl)C3(Cl)C1(Cl)C5(Cl)C24Cl (stereo not given) as the molecule, how does the Potency read?
The Potency was 16.4 µM (active).

For CCN(CC)CCOC(=O)c1cc2cc(COC)ccc2o1, which Potency is on record?
The Potency was “inactive”.

With c1ccc(N2Cc3ccccc3-n3nncc3C2)nc1 as the molecule, how does the Potency read?
The Potency was “inactive”.

Which Potency does the source give for O=C1NC(=O)N(Cc2ccco2)C(=O)/C1=C\c1ccc(-c2ccc(F)cc2)o1 here?
The Potency was 18.4 µM (active).

Which Potency does the source give for O=c1c2ccccc2nc(CBr)n1-c1ccc(Cl)cc1 here?
The Potency was “inactive”.

Which Potency does the source give for O=[N+]([O-])c1ccc(Cl)c(Cl)c1 here?
Its Potency is “inactive”.

With CC1=CC(=Cc2sc3ccccc3[n+]2C)C=C(C)O1 as the molecule, how does the Potency read?
Its Potency is 10.3 µM (active).

With CNC(=O)Nc1ccc(C(O)(C(=O)OC)C(F)(F)F)cc1 (stereo not given) as the molecule, how does the Potency read?
Its Potency is “inactive”.

Which Potency does the source give for COc1cc(Cn2c(N)c(C(=O)NCc3ccco3)c3nc4ccccc4nc32)cc(OC)c1OC here?
The Potency was 8.91 µM (active).

Which Potency does the source give for CCCCCCCCCCCCn1ccc(=N)cc1 here?
The Potency was 1.84 µM (active).

With CC(CC(C#N)(c1ccccc1)c1ccccc1)N1CCCCC1 (stereo not given) as the molecule, how does the Potency read?
Its Potency is “inactive”.

Which Potency does the source give for CCOc1cccc(=NC2CCCCC2)c2c(C)[nH]c(C)c12 here?
The Potency was 20.6 µM (active).

Which Potency does the source give for CSc1nc2ccc(C)cc2c(=O)n1-c1cccnc1 here?
The Potency was “inactive”.

For CCC1(CC(C)c2ccccc2)C(=O)NC(=O)NC1=O (stereo not given), which Potency is on record?
The Potency was “inactive”.

With CCOC(=O)[C@]12Cc3ccccc3[C@H]1N(C1CCCCC1)C(=O)c1cc(OC)ccc12 as the molecule, how does the Potency read?
The Potency was 3.26 µM (active).

With COc1ccc(N2C(=O)/C(=C/c3ccco3)C(=O)NC2=S)cc1 as the molecule, how does the Potency read?
The Potency was “inactive”.

For CN1CCN(Cc2ccc(OC(F)(F)F)cc2)CC1, which Potency is on record?
Its Potency is “inactive”.

For CNC(=O)O/N=C(\N)Cc1csc2ccccc12, which Potency is on record?
The Potency was “inactive”.

Which Potency does the source give for COc1cccc(OC)c1C(=O)NC(=S)N1C[C@H]2C[C@H](C1)c1cccc(=O)n1C2 here?
Its Potency is “inactive”.

Which Potency does the source give for CCN1C(=O)C(=Cc2c(C)n(CC(=O)NCC3CCCO3)c3ccccc23)C(=O)N(CC)C1=S (stereo not given) here?
The Potency was “inactive”.

Which Potency does the source give for CC(=O)Nc1ccccc1C(=O)OCC(=O)c1cccc2ccccc12 here?
The Potency was “inactive”.

Which Potency does the source give for C=C(C)C1(CCCC)C(=O)NC(=S)NC1=O here?
Its Potency is “inactive”.

Which Potency does the source give for Cc1cc(C)c2c(c1)NP(=S)(c1ccccc1)N2 (stereo not given) here?
Its Potency is “inactive”.

With Cc1ccc(-n2c(O)c(C=NCC3CCCO3)c(=O)[nH]c2=O)c(C)c1 (stereo not given) as the molecule, how does the Potency read?
Its Potency is “inactive”.

With COc1ccccc1C1=NCc2nnc(CSC)n2-c2ccc(Cl)cc21 as the molecule, how does the Potency read?
Its Potency is “inactive”.

For c1cc2c(c(NC3=NCCCS3)c1)CCCC2, which Potency is on record?
Its Potency is “inactive”.

For COC(=O)C1=C(c2ccc(C(C)=O)cc2)C[C@@H]2CC[C@H]1N2C(=O)NCCNC(C)=O, which Potency is on record?
Its Potency is “inactive”.

Which Potency does the source give for CCC(=O)OC(Cc1ccccc1)(c1ccccc1)C(C)CN(C)C (stereo not given) here?
The Potency was “inactive”.

For COP(=O)(NS(=O)(=O)c1ccccc1)OC, which Potency is on record?
The Potency was “inactive”.

Which Potency does the source give for Cc1cccc(NC(=O)OC2CN3CCC2CC3)c1 (stereo not given) here?
Its Potency is “inactive”.

Which Potency does the source give for O=C(NC(=S)N1C[C@H]2C[C@H](C1)c1cccc(=O)n1C2)c1ccc(F)cc1 here?
Its Potency is “inactive”.
